{"source": "paper PMC5540273", "about": "(PLoS ONE, 2017);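 note: KINOMEscan kinase panel screen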"}
{"test_system": "CHEK1", "conditions": "concentration: 1 μM, replicates: in singlicate; n = 1", "units": {"%Inh": "%"}}
{"compound": "O=c1cc(N2CCOCC2)nc2n(Cc3cccc(Cl)c3Cl)c(C3CC3)nn12", "note": "[GSK2358994]", "%Inh": 15}
{"compound": "CCc1nc(-c2cccc(C)c2)c(-c2ccnc(NCc3ccccc3)c2)s1", "%Inh": 0}
{"compound": "COc1cc2c(cc1OCCN1CCN(C)CC1)ncc1c3ccc(C#N)cc3[nH]c21", "%Inh": 83}
{"compound": "NCC(NC(=O)c1cc(-c2cn[nH]c2)c(-c2ccnc3[nH]ccc23)s1)c1ccccc1.O=C(O)C(F)(F)F.O=C(O)C(F)(F)F", "note": "(stereo not drawn) [GSK1325775]", "%Inh": 37}
{"compound": "O=c1cc(N2CCOCC2)nc2n(Cc3cccc4ccccc34)ccn12", "note": "[GSK2333389]", "%Inh": 20}
{"compound": "O=C(Nc1n[nH]c2cc(-c3cccc(F)c3)ccc12)C1CC1", "note": "[SB-735464]", "%Inh": 0}
{"compound": "C[C@@H](Oc1cc(-n2cnc3ccc(NC(=O)NC(C)(C)C)cc32)sc1C(N)=O)c1ccccc1Cl", "note": "[GSK346294]", "%Inh": 10}
{"compound": "Cn1ccc2ncnc(Oc3ccc(NC(=O)Nc4ccncc4)c(Cl)c3)c21", "%Inh": 0}
{"compound": "Nc1nc(-c2ccc3c(N)n[nH]c3c2)cc(N2CCCC2)n1", "note": "[GSK2227430]", "%Inh": 9}
{"compound": "O=C(NOCC1CC1)c1ccc(F)c(F)c1Nc1ccc(I)cc1Cl", "%Inh": 0}
{"compound": "Cn1cc(-c2ccc3c(c2)CCN3C(=O)Cc2ccccc2Cl)c2c(N)ncnc21", "note": "[GSK2608885]", "%Inh": 35}
{"compound": "COc1ccc(S(=O)(=O)NC2CCN(c3cc(C)nc(Nc4cccc(C#N)c4)n3)CC2)cc1.O=C(O)C(F)(F)F", "note": "[GSK1653539]", "%Inh": 0}
{"compound": "Cc1ccc(C(=O)NCC(N)=O)cc1-n1c(C)cc(OCc2ccc(F)cc2F)c(Br)c1=O", "%Inh": 17}
{"compound": "N#Cc1ccc(-c2cc(-c3c[nH]nc3-c3ccccn3)ccn2)cc1", "note": "[GW693028]", "%Inh": 0}
{"compound": "Fc1ccc(-c2ncn(CCCN3CCOCC3)c2-c2cccnc2)cc1", "note": "[SB-211743]", "%Inh": 0}
{"compound": "COc1cc2ncn(-c3cc(OCc4sccc4Cl)c(C(N)=O)s3)c2cc1OC", "note": "[GSK448459]", "%Inh": 0}
{"compound": "O=C(NCCNc1ccnc(Nc2ccc(F)cc2)n1)c1cc2ccccc2s1", "note": "[GSK1379874]", "%Inh": 2}
{"compound": "CCc1ccnc(/C=C/c2n[nH]c3cc(Sc4ccccc4C(=O)NC)ccc23)c1", "%Inh": 0}
{"compound": "Cc1nnc(-c2ccc3ncc(-c4ccc(S(C)=O)cc4)n3c2)o1", "note": "(stereo not drawn)", "%Inh": 0}
{"compound": "CCn1cnc2c(N)ncnc21", "note": "[GW345098]", "%Inh": 12}
{"compound": "Nc1nccc(-c2c(-c3ccc(F)cc3)ncn2C2CCN(CC(F)(F)F)CC2)n1", "note": "[SB-236560]", "%Inh": 0}
{"compound": "O=C(NCCNc1ccnc(Nc2ccc(F)cc2)n1)Nc1ccccc1F", "note": "[GSK1379880]", "%Inh": 11}
{"compound": "O=c1cc(N2CCOCC2)nc2n(Cc3cccc(C(F)(F)F)c3)ccn12", "note": "[GSK2297543]", "%Inh": 0}
{"compound": "COc1ccc(Nc2nccc(N3CCC(NC(=O)Nc4cc(C)ccc4C)C3)n2)cc1", "note": "(stereo not drawn) [GSK1379741]", "%Inh": 0}
{"compound": "O=C1NC(=O)C(N2CCc3ccccc32)=C1c1cccc(Cl)c1", "note": "[SB-408010]", "%Inh": 0}
{"compound": "Cc1c(Cn2c(C)nn3c(=O)cc(N4CCOC(C)C4)nc23)cccc1C(F)(F)F", "note": "(stereo not drawn) [GSK2344444]", "%Inh": 10}
{"compound": "Fc1ccc(-c2ncn(CCCN3CCOCC3)c2-c2ccccn2)cc1", "note": "[SB-211742]", "%Inh": 0}
{"compound": "Cc1c2ccc(N(C)c3ccnc(Nc4cccc(S(N)(=O)=O)c4)n3)cc2nn1Cc1ccccc1.Cl.Cl", "note": "[GW787226]", "%Inh": 0}
{"compound": "CC(C)(C)n1cnc2c(N)ncnc21", "note": "[SKF-97359]", "%Inh": 0}
{"compound": "COCCNC(=O)c1ccc(-c2cc(C(=O)NC3CC3)cc(F)c2C)cc1", "note": "[GW868318]", "%Inh": 9}
{"compound": "Cc1cccc(-c2nc(Nc3ccc4ncsc4c3)c3ccccc3n2)n1", "note": "[GW867588]", "%Inh": 0}
{"compound": "CN(C(=O)c1ccc(-c2cc(-c3c[nH]nc3-c3ccccn3)ccn2)cc1)C1CCOCC1", "note": "[GW810083]", "%Inh": 0}
{"compound": "Cc1ccc(NC(=O)c2ccnc(N3CCN(C)CC3)c2)cc1-c1ccc(C(=O)NCC2CC2)cc1", "note": "[GW775604]", "%Inh": 0}
{"test_system": "CHEK2", "conditions": "concentration: 1 μM, replicates: in singlicate; n = 1", "units": {"%Inh": "%"}}
{"compound": "O=c1cc(N2CCOCC2)nc2n(Cc3cccc(Cl)c3Cl)c(C3CC3)nn12", "note": "[GSK2358994]", "%Inh": 0}
{"compound": "CCc1nc(-c2cccc(C)c2)c(-c2ccnc(NCc3ccccc3)c2)s1", "%Inh": 10}
{"compound": "COc1cc2c(cc1OCCN1CCN(C)CC1)ncc1c3ccc(C#N)cc3[nH]c21", "%Inh": 45}
{"compound": "NCC(NC(=O)c1cc(-c2cn[nH]c2)c(-c2ccnc3[nH]ccc23)s1)c1ccccc1.O=C(O)C(F)(F)F.O=C(O)C(F)(F)F", "note": "(stereo not drawn) [GSK1325775]", "%Inh": 86}
{"compound": "O=c1cc(N2CCOCC2)nc2n(Cc3cccc4ccccc34)ccn12", "note": "[GSK2333389]", "%Inh": 0}
{"compound": "O=C(Nc1n[nH]c2cc(-c3cccc(F)c3)ccc12)C1CC1", "note": "[SB-735464]", "%Inh": 0}
{"compound": "C[C@@H](Oc1cc(-n2cnc3ccc(NC(=O)NC(C)(C)C)cc32)sc1C(N)=O)c1ccccc1Cl", "note": "[GSK346294]", "%Inh": 19}
{"compound": "Cn1ccc2ncnc(Oc3ccc(NC(=O)Nc4ccncc4)c(Cl)c3)c21", "%Inh": 20}
{"compound": "Nc1nc(-c2ccc3c(N)n[nH]c3c2)cc(N2CCCC2)n1", "note": "[GSK2227430]", "%Inh": 0}
{"compound": "O=C(NOCC1CC1)c1ccc(F)c(F)c1Nc1ccc(I)cc1Cl", "%Inh": 21}
{"compound": "Cn1cc(-c2ccc3c(c2)CCN3C(=O)Cc2ccccc2Cl)c2c(N)ncnc21", "note": "[GSK2608885]", "%Inh": 4}
{"compound": "COc1ccc(S(=O)(=O)NC2CCN(c3cc(C)nc(Nc4cccc(C#N)c4)n3)CC2)cc1.O=C(O)C(F)(F)F", "note": "[GSK1653539]", "%Inh": 14}
{"compound": "Cc1ccc(C(=O)NCC(N)=O)cc1-n1c(C)cc(OCc2ccc(F)cc2F)c(Br)c1=O", "%Inh": 9}
{"compound": "N#Cc1ccc(-c2cc(-c3c[nH]nc3-c3ccccn3)ccn2)cc1", "note": "[GW693028]", "%Inh": 0}
{"compound": "Fc1ccc(-c2ncn(CCCN3CCOCC3)c2-c2cccnc2)cc1", "note": "[SB-211743]", "%Inh": 0}
{"compound": "COc1cc2ncn(-c3cc(OCc4sccc4Cl)c(C(N)=O)s3)c2cc1OC", "note": "[GSK448459]", "%Inh": 6}
{"compound": "O=C(NCCNc1ccnc(Nc2ccc(F)cc2)n1)c1cc2ccccc2s1", "note": "[GSK1379874]", "%Inh": 0}
{"compound": "CCc1ccnc(/C=C/c2n[nH]c3cc(Sc4ccccc4C(=O)NC)ccc23)c1", "%Inh": 8}
{"compound": "Cc1nnc(-c2ccc3ncc(-c4ccc(S(C)=O)cc4)n3c2)o1", "note": "(stereo not drawn)", "%Inh": 0}
{"compound": "CCn1cnc2c(N)ncnc21", "note": "[GW345098]", "%Inh": 0}
{"compound": "Nc1nccc(-c2c(-c3ccc(F)cc3)ncn2C2CCN(CC(F)(F)F)CC2)n1", "note": "[SB-236560]", "%Inh": 38}
{"compound": "O=C(NCCNc1ccnc(Nc2ccc(F)cc2)n1)Nc1ccccc1F", "note": "[GSK1379880]", "%Inh": 0}
{"compound": "O=c1cc(N2CCOCC2)nc2n(Cc3cccc(C(F)(F)F)c3)ccn12", "note": "[GSK2297543]", "%Inh": 0}
{"compound": "COc1ccc(Nc2nccc(N3CCC(NC(=O)Nc4cc(C)ccc4C)C3)n2)cc1", "note": "(stereo not drawn) [GSK1379741]", "%Inh": 0}
{"compound": "O=C1NC(=O)C(N2CCc3ccccc32)=C1c1cccc(Cl)c1", "note": "[SB-408010]", "%Inh": 7}
{"compound": "Cc1c(Cn2c(C)nn3c(=O)cc(N4CCOC(C)C4)nc23)cccc1C(F)(F)F", "note": "(stereo not drawn) [GSK2344444]", "%Inh": 0}
{"compound": "Fc1ccc(-c2ncn(CCCN3CCOCC3)c2-c2ccccn2)cc1", "note": "[SB-211742]", "%Inh": 0}
{"compound": "Cc1c2ccc(N(C)c3ccnc(Nc4cccc(S(N)(=O)=O)c4)n3)cc2nn1Cc1ccccc1.Cl.Cl", "note": "[GW787226]", "%Inh": 8}
{"compound": "CC(C)(C)n1cnc2c(N)ncnc21", "note": "[SKF-97359]", "%Inh": 2}
{"compound": "COCCNC(=O)c1ccc(-c2cc(C(=O)NC3CC3)cc(F)c2C)cc1", "note": "[GW868318]", "%Inh": 19}
{"compound": "Cc1cccc(-c2nc(Nc3ccc4ncsc4c3)c3ccccc3n2)n1", "note": "[GW867588]", "%Inh": 7}
{"compound": "CN(C(=O)c1ccc(-c2cc(-c3c[nH]nc3-c3ccccn3)ccn2)cc1)C1CCOCC1", "note": "[GW810083]", "%Inh": 12}
{"compound": "Cc1ccc(NC(=O)c2ccnc(N3CCN(C)CC3)c2)cc1-c1ccc(C(=O)NCC2CC2)cc1", "note": "[GW775604]", "%Inh": 15}
